This is one part of a sample in which hits are shown more often than they occur.
Tg IFNy HTS = T. gondii growth inhibition under IFN-gamma; Toxoplasma gondii growth in IFN-gamma-treated host cells; active compounds read low; activity change, negative = inhibition, % (concentration not given with the values); hit rate 3.8% among 69,000; AID 1259416; in the data active means activity change below about -70%, passing the limit was not always enough;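 further: host cells are HeLa cells infected with Toxoplasma gondii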
An asterisk follows results filed as active; i = inactive; ! = not confirmed by another sample.

SMILES	Tg IFNy HTS
CN(C)C(=O)COCC1CN(c2ncc(F)cn2)Cc2ncn(C)c21 (centres undefined)	-5.9
CCc1nccn1CCC(=O)N1CCNCC1C(=O)NCc1ccncc1 (centres undefined)	-49.5
CCN(C)C(=O)Cn1nc(C2CCCNC2)n(-c2ccccc2)c1=O (centres undefined)	7.1
C[C@@H]1CN([C@@H](C)CO)C(=O)Cc2cc(NS(=O)(=O)c3ccc(Cl)cc3)ccc2O[C@H]1CN(C)C(=O)Nc1ccc(C(F)(F)F)cc1	-25.3
COc1ccccc1C1(O)CCN(CCCn2c3ccccc3c3ccccc32)CC1	-76.9*!
Cc1nc(-c2cc(C(=O)NCCN(C)C)c3ccccn23)cn1-c1nccs1	21.4
CC(C)c1ccc(NS(=O)(=O)c2cc3c4c(c2)CCC(=O)N4CCC3)cc1	2.0
CCN(CC)c1ncnc2c1cnn2CC(=O)Nc1ccc(F)cc1Cl	105.6
Cc1ccc(NC(=O)c2nc(Nc3ccccc3)c3ccccc3n2)cc1F	14.9
CCn1c(C2CCCN(Cc3cn[nH]c3C3CCCCC3)C2)n[nH]c1=O (centres undefined)	0.9
OC1CCN(CCn2ccnc2-c2cccc3c2oc2ccccc23)CC1	8.5
CCC(=O)OCC(=O)[C@@]1(OC(=O)CC)[C@@H](C)C[C@H]2[C@@H]3CCC4=CC(=O)C=C[C@]4(C)[C@@]3(F)[C@@H](O)C[C@@]21C	-0.6
COc1ccc(CCNC(=O)COc2ccc(Br)c(C)c2)cc1OC	-11.1
CC(=O)Nc1cccc(NC(=O)c2ccc(CN3CCCC(C)(O)C3)cc2)c1 (centres undefined)	32.3
Cc1ccc(S(=O)(=O)NCc2nc(-c3ccccc3)oc2C)cc1C	-105.6*
Cc1ccc(C2(O)CCN(C(=O)c3n[nH]c4c3CCC4)CC2)nc1	8.3
COc1ccc(OC)c(CNC(=O)Cn2ncc3c(N4CCC(C)CC4)ncnc32)c1	261.4
CC(C)N(C)Cc1cnc2n1CCN(Cc1nccs1)CC2	-10.1
O=C1N(Cc2ccccn2)C(=O)C2(CCN(Cc3c(F)cccc3Cl)CC2)N1Cc1ccccc1	-72.9*
CCSc1nc(CC(=O)NCc2sc(C)nc2CC)cs1	1.7
Cc1cccc(NC(=O)c2ccnn2-c2ccc3ccccn23)c1	-8.5
CCN(CC)CCCNS(=O)(=O)c1ccc2[nH]c(=O)ccc2c1	66.4
CN(Cc1ccccc1)Cc1cc(C(=O)N(C)Cc2cnccn2)no1	-7.4
COc1ccc(O)c(N)c1	35.9
CN(C)C(=O)N1CCC2(CC1)CC(C(=O)N1CCOCC1)c1ccccc12 (centres undefined)	22.8
SMILES	Tg IFNy HTS
Cc1oc(C2CCN(C(=O)Nc3cc(F)ccc3F)CC2)nc1C(=O)N1CCCC1	34.4
CCOC(=O)Cn1c(C)cc(=O)c2ccccc21	-8.8
Cc1ccccc1N(CC(=O)NCCc1ccccc1)C(=O)c1ccc(N2CCCC2)nc1	-16.5
Cc1cccc(CNC2=NCCNC23CCN(S(=O)(=O)c2cc(C)c(C)cc2C)CC3)c1	-67.9
COCCn1c2c([n+](Cc3cnccn3)c1C)C(=O)c1ccccc1C2=O	-83.3*
COc1ccc2c(c1)OC1(CCN(Cc3nc4sc(C)cc4c(=O)[nH]3)CC1)CC2=O	-12.3
O=C(Nc1ccc(Cl)cc1)c1csnn1	27.9
Cc1cc(NC(=O)N2CCC3(CC2)CC(=O)c2ccccc2O3)ccc1Br	-75.2*
CCN(CC)c1ccc(C(=C2C=CC(=[N+](CC)CC)C=C2)c2ccccc2)cc1	-74.1*
CC1=NOC(C)(CNC(=O)c2cc(CC(C)C)nn2C)C1 (centres undefined)	3.8
CS(=O)(=O)NCCC1CN(Cc2cc3ccccc3[nH]2)CCO1 (centres undefined)	3.5
CCc1ncnc2c1CCN(C(=O)c1cscn1)CC2	8.9
CN1CCN(C(=O)c2ccnc(N3CCC4(CCNCC4)CC3)c2)CC1	2.0
Cc1oc(-c2ccc(NC(=O)Cc3cccc(F)c3)cc2)nc1Cn1cccn1	-87.2*
COC(=O)c1cc2n(n1)CCCN(C(=O)c1cnnn1-c1ccccc1)C2	-5.2
COc1ccc(-c2nnc(-c3nc(NCc4ccc(F)cc4Cl)c4ccccc4n3)o2)cc1	-46.5
CC(C)C(NC(=O)c1cc(-c2ccncc2)c2cnccc2n1)c1cccs1 (centres undefined)	-87.3*
CCCOCC1CCN(c2nccc(NC)n2)C1 (centres undefined)	-6.8
O=C(NCc1sccc1COc1ccc(Cl)cc1)Nc1cccc(C(F)(F)F)c1	-55.1
c1cn(Cc2ccsc2)c(-c2cnc[nH]2)n1	18.7
Cc1nc(N)nc(C)c1CCC(=O)Nc1ccc2c(c1)CN(Cc1ccccc1)C2	-1.3
CN(C)CCNC(=O)c1cc2c(s1)CCN2C(=O)C1CC1	2.4
CC(C)n1c(C(=O)Nc2cccc(F)c2)nc2c1CCN(Cc1ccccc1)C2	-29.6
Cc1csc([C@H]2C[C@H]3CCN(Cc4ccoc4)C[C@@H]3O2)n1	-5.6
Cc1ccc(CNS(=O)(=O)c2cc3c4c(c2)CCN4C(=O)CC3)o1	-3.3
SMILES	Tg IFNy HTS
CCCCCCCCCCCCCCCC(=O)OC[C@H](NC(=O)C(Cl)Cl)[C@H](O)c1ccc([N+](=O)[O-])cc1	19.7
CC(C)CNC(=O)c1nc(-c2ccc(Cl)cc2)n2c1CCCCC2	-100.4*
O=C(O)c1c2ccccc2nc2ccccc12	-74.7*
Cc1cccc(NC(=O)c2nnn(Cc3nc(-c4ccc(OC(C)C)cc4)oc3C)c2C)c1C	-89.1*
COc1ccc(-c2c(N)n[nH]c2C)cc1OC	-13.8
CC(=O)NCCc1csc(-c2cccc(F)c2)n1	102.1
Cc1cnn(Cc2nc(-c3ccc(NC(=O)c4ccc(C#N)cc4)cc3)oc2C)c1	-52.0
Cc1nc2ncccn2c1C(=O)N1CCCC(C(=O)c2ccc3c4c(cccc24)CC3)C1 (centres undefined)	-0.8
COc1ccccc1-c1ccc2c(c1)[C@@H]1[C@@H](CCN1S(=O)(=O)c1ccc(C)cc1)[C@H](CO)N2	-78.1*
Cc1ccc(Oc2ccc(CN)cc2)cc1	27.5
COCc1cncc2c1CCN(C(=O)c1ccc[nH]1)C2	-66.5
CN(c1ncccc1CNC(=O)c1cnc2c(c1)nnn2C)C1CCCCC1	-12.2
Cc1oc(-c2ccc(NC(=O)c3ccco3)cc2)nc1Cn1cccn1	28.2
Cc1cc(C)n2nc(C(=O)N3CCCC4(C3)C(=O)Nc3ccccc34)cc2n1 (centres undefined)	-24.5
CCOCC(=O)N1Cc2ccnn2CC(COc2cccnc2)C1 (centres undefined)	9.6
